# According to PubChem BioAssay (NCATS):
# Results filed as inconclusive are left out. Calls of active or inactive are those of the source. Unless noted, the call rests on the fitted dose curve; in most records, active means well fitted curve in the direction sought with a large enough effect; inconclusive means small, poorly fitted or top-dose-only effect, or another doubt; inactive means no such curve, though single readings can be large; an effect the other way counts as inactive or inconclusive.
# What was measured:
# [1] = qHTS assay for small molecule antagonists of peroxisome proliferator-activated receptor delta signaling (AID 588535; active means well fitted inhibition curve with a large enough effect in the signal ratio, with a control signal flat, not every such curve was filed as active; the % refers to the signal ratio;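 on max response: cells co-treated with a PPAR-delta agonist as stimulator during compound exposure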); settings: HEK293T PPARd-UAS-bla, beta-lactamase FRET ratio, 18 h; 460 nm channel
# Summary of the method: (§1)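 Reporter: UAS-bla under PPAR-delta response element, HEK293T host. Medium: 2% charcoal/dextran FBS. Dosing: titration, 18 hrs, 37 C. Detection: CCF4, 2 hrs RT, 405 ex/460 and 530 em.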
# [2] = target: Peroxisome proliferator-activated receptor delta (Homo sapiens) (UniProt Q03181); assay: as above; settings: HEK293T PPARd-UAS-bla, beta-lactamase FRET ratio, 18 h; series mostly up to 76.7 µM
# Peroxisome proliferator-activated receptor delta (Homo sapiens), sequence (Q03181 whole entry, looked up): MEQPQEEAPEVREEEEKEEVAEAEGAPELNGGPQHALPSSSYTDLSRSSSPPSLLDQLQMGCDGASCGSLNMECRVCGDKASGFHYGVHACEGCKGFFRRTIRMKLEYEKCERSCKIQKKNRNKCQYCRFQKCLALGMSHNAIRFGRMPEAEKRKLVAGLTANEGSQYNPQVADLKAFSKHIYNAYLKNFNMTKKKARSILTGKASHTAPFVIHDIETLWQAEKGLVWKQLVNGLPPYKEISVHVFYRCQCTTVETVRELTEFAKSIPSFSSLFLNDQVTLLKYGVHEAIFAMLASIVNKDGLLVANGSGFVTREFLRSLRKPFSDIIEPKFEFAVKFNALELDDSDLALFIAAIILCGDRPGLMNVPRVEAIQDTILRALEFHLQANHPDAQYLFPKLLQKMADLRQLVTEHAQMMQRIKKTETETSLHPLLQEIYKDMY
# Summary of the method: as §1
# [3] = qHTS assay for small molecule agonists of retinoid X receptor alpha signaling (AID 588544; calls by dose curve;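 on activation: 0% = DMSO basal wells and 100% = reference agonist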); settings: HEK293T RXRa-UAS-bla, beta-lactamase reporter, 18 h; 530 nm emission
# [4] = target: Retinoic acid receptor RXR-alpha (Homo sapiens) (UniProt P19793); assay: as above; settings: HEK293T RXRa-UAS-bla, beta-lactamase reporter, 18 h; series mostly up to 76.7 µM
# Retinoic acid receptor RXR-alpha (Homo sapiens), sequence (P19793 whole entry, looked up): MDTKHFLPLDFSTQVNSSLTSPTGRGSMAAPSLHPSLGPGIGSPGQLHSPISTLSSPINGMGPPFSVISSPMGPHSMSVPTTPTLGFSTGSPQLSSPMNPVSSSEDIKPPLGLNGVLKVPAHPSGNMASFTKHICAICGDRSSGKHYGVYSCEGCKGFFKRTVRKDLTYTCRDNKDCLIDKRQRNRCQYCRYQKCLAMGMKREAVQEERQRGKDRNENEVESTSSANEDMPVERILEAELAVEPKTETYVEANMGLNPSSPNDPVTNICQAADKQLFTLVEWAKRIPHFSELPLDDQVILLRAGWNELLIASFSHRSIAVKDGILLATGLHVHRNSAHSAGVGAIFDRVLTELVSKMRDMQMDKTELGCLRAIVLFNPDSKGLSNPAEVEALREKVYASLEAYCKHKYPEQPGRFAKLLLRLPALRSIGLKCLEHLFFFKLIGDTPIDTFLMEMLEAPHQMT
# [5] = target: Thyroid hormone receptor beta (Homo sapiens) (UniProt P10828); assay: qHTS assay for small molecule agonists of thyroid hormone receptor beta signaling (AID 588545; calls by dose curve;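 further: 0% = DMSO only and 100% = 10 nM T3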); settings: TR-UAS-bla GripTite HEK 293, beta-lactamase ratio, agonist mode, 18 h; series mostly up to 76.7 µM
# Thyroid hormone receptor beta (Homo sapiens), sequence (P10828 whole entry, looked up): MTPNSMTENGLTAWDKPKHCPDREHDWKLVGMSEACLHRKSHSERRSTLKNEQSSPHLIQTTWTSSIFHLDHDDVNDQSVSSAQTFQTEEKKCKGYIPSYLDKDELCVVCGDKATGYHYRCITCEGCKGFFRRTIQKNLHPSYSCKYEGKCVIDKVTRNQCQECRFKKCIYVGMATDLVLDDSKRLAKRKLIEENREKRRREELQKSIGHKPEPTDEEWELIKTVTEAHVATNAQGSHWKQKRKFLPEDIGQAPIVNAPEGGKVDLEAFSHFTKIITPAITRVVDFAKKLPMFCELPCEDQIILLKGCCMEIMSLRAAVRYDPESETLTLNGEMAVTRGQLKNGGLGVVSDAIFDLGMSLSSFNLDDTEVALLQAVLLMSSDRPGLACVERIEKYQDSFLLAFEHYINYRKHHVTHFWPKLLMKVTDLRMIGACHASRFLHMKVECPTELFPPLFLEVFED
# Summary of the method: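 Efficacy and EC50 values derive from Hill fits of qHTS titration data, normalized to 10 nM T3 and DMSO-only wells. HEK 293 reporter cells were stimulated for 18 hrs at 37 C, with beta-lactamase activity measured by CCF4 fluorescence.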
# [6] = qHTS assay for small molecule antagonists of retinoid X receptor alpha signaling (AID 588546; active means well fitted inhibition curve with a large enough effect in the signal ratio, with a control signal flat, not every such curve was filed as active; the % refers to the signal ratio;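 further: cells stimulated with 9-cis-retinoic acid as agonist; on the % scale 0 is the no-effect control and ±100 the full control effect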); settings: HEK293T RXRa-UAS-bla, beta-lactamase ratio, antagonist mode; measured here: W530 green channel, cytotoxicity proxy
# Summary of the method: (§2)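 Beta-lactamase reporter inhibition, read as CCF4 fluorescence ratio (ex 405, em 460/530 nm) after 2 h at RT. HEK293T UAS-bla cells, 2500/well, were stimulated with 9-cis-RA at 500 or 100 nM final alongside test compound for 18 h at 37 C.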
# [7] = target: Retinoic acid receptor RXR-alpha (Homo sapiens) (UniProt P19793); assay: as above; settings: HEK293T RXRa-UAS-bla, beta-lactamase ratio, antagonist mode
# Summary of the method: as §2
# [8] = qHTS assay for small molecule activators of the p53 signaling pathway (AID 651743; active means well fitted activation curve with a large enough effect in the signal ratio, not every such curve was filed as active; the % refers to the signal ratio; further: % of control where 0% means no effect); settings: HCT-116 p53RE-bla, beta-lactamase FRET ratio, 16 h; activation: stronger effect = higher value
# Summary of the method: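 Cell-based beta-lactamase reporter (p53 response elements, HCT-116 background). After a 5-hour preincubation, cells received compound for 16 hours at 37 C; substrate development ran 2 hours at room temperature.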
# [9] = qHTS assay for environmental chemicals that activate the Aryl hydrocarbon Receptor (AhR) signaling pathway (AID 651777); settings: 1A2-DRE human hepatoma cells, luciferase, 24 h; activation: stronger effect = higher value; further: % of control where 0% means no effect; nearly all actives have a fitted effect of over 15% in size
# Summary of the method: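 Luminescence (One-Glo, 30 min, room temperature) reports AhR-driven luciferase in stably transfected human hepatoma cells bearing DRE and CYP1A2 promoter. Cells (1,200/well) were treated with compound for 24 hr at 37 C in qHTS format.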
# [10] = target: Peroxisome proliferator-activated receptor alpha (Homo sapiens) (UniProt Q07869); assay: qHTS assay for small molecule agonists of the peroxisome proliferator-activated receptor alpha (PPARalpha) signaling pathway (AID 651778); settings: PathHunter PPARalpha complementation, chemiluminescence, 6 h; max response: stronger effect = higher value; further: % of control where 0% means no effect
# Peroxisome proliferator-activated receptor alpha (Homo sapiens), sequence (Q07869 whole entry, looked up): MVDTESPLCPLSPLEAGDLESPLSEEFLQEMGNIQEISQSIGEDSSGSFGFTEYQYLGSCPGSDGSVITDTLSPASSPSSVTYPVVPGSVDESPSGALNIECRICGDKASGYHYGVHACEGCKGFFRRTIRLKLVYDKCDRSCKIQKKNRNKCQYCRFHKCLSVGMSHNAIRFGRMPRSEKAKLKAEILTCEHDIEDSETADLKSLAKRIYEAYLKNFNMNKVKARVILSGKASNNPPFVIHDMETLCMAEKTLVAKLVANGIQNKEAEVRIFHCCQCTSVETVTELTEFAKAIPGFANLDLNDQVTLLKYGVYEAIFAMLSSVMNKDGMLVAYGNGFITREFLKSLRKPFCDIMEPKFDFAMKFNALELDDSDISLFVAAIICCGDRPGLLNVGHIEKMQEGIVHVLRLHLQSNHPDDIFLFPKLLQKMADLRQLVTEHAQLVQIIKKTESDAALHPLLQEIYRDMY
# Summary of the method: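 Cells plated at 2,000/well and held overnight at 37 C, 5% CO2, then compound added by pin tool for 6 hr; after PathHunter detection reagent and 60 min at room temperature, chemiluminescence from enzyme complementation was read.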
# [11] = qHTS assay for small molecule agonists of the antioxidant response element (ARE) signaling pathway measured by Nrf2-dependant transcriptional activity (AID 720636; active means well fitted curve in the direction sought with a large enough effect in the repeat runs; an effect the other way counts as inactive or inconclusive; further: % of control where 0% means no effect); settings: ARE-luc HepG2, Nrf2 luciferase reporter, 16 h; series mostly up to 92.4 µM
# Summary of the method: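 Nrf2-dependent transcription read as ONE-Glo luciferase signal from ARE-luc HepG2 reporter cells after 16 hr compound treatment at 37 C, 5% CO2, in assay medium with 1% dialyzed FBS.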
# [12] = qHTS assay for small molecule agonists of the antioxidant response element (ARE) signaling pathway measured by Nrf2-dependant transcriptional activity - cell viability counter screen (AID 720653; active means well fitted curve in the direction sought with a large enough effect in the repeat runs; an effect the other way counts as inactive or inconclusive; further: on the % scale 0 is the no-effect control and ±100 the full control effect); settings: ARE-bla HepG2 viability, CellTiter-Glo ATP luminescence, 16 h; max response: stronger effect = lower value
# Summary of the method: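 ARE-bla HepG2 cells (2,000/well) rested 5 hrs at 37C/5% CO2, then exposed to compounds in DMSO for 16 hrs. Viability was read in the same wells as intracellular ATP by luminescence, 30 min at room temperature after reagent addition.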
# [13] = qHTS assay for cell viability of HEK293 cells (AID 743288); settings: ATP luminescence (CellTiter-Glo), 18 h; max response: stronger effect = lower value; further: on the % scale 0 is the no-effect control and ±100 the full control effect; nearly all actives have a fitted effect of over 50% in size
# Summary of the method: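 Parental HEK293 cells were seeded at 2,000 cells/well, rested at least 5 h at 37 C, then exposed to compounds in DMSO for 18 h at 37 C. Viability was read as ATP-dependent luciferase luminescence after 30 min at room temperature.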
# [14] = target: Nuclear receptor subfamily 1 group I member 2 (Rattus norvegicus) (UniProt Q9R1A7); assay: qHTS assay for small molecule activators of the rat pregnane X receptor (rPXR) signaling pathway (AID 651751; call rule not given here; further: 0% is about no effect); settings: rPXR reporter cells, luciferase (One-Glo), 24 h
# Nuclear receptor subfamily 1 group I member 2 (Rattus norvegicus), sequence (Q9R1A7 whole entry, looked up): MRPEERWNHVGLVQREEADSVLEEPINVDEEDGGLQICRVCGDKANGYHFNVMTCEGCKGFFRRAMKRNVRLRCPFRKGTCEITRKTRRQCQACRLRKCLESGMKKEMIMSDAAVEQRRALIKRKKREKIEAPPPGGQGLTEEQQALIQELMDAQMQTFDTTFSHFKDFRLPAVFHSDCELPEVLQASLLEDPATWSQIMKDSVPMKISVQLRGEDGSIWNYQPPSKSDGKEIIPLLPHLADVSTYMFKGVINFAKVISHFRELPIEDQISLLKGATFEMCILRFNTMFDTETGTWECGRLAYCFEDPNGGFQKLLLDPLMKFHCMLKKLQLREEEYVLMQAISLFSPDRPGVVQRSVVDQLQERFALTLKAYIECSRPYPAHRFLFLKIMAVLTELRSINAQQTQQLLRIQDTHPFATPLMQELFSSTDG
# [15] = qHTS assay for small molecule activators of the human pregnane X receptor (PXR) signaling pathway (AID 720659; call rule not given here; further: 0% is about no effect); settings: DPX-2 HepG2 CYP3A4-luciferase, 24 h; series mostly up to 92.3 µM
# [16] = target: Vitamin D3 receptor (Homo sapiens) (UniProt P11473); assay: qHTS assay for small molecule antagonists of vitamin D receptor signaling (AID 588541; calls by dose curve;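 further: receptor activated by calcitriol during compound treatment; on the % scale 0 is the no-effect control and ±100 the full control effect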); settings: HEK293T VDR-UAS-bla, beta-lactamase ratio, antagonist mode; series mostly up to 76.7 µM
# Vitamin D3 receptor (Homo sapiens), sequence (P11473 whole entry, looked up): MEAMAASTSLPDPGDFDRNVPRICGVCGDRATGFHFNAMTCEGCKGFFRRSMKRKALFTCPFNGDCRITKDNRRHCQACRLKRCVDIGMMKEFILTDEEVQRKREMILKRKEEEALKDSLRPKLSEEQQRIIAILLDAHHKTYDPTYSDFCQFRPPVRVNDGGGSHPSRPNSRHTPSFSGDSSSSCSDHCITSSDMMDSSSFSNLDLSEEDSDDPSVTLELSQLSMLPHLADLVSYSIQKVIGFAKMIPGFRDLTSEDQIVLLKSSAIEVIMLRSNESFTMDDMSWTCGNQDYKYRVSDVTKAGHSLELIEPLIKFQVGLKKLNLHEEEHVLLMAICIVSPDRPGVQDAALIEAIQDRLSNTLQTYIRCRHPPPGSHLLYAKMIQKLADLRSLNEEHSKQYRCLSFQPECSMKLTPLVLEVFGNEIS
# Summary of the method: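 VDR-UAS-bla HEK293T cells (2000/well, 2% charcoal-stripped FBS) were treated with titrated compounds plus 1-alpha,25-dihydroxyvitamin D3 (50 nM or 3 nM final) for 16 h at 37 C. CCF4 beta-lactamase fluorescence was read; Hill fits gave IC50.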
# [17] = target: Vitamin D3 receptor (Homo sapiens) (UniProt P11473); assay: qHTS assay for small molecule agonists of vitamin D receptor signaling (AID 588543; calls by dose curve;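 further: 0% = DMSO basal and 100% = reference agonist control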); settings: HEK293T VDR-UAS-bla, beta-lactamase ratio, 16 h; series mostly up to 76.8 µM
# Summary of the method: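 GeneBLAzer VDR-UAS-bla HEK293T cells in 2% charcoal-stripped FBS medium were dosed with compound titrations for 16 h at 37 °C; CCF4 β-lactamase readout (405 nm ex, 460/530 nm em). EC50 and efficacy from Hill fits, normalized to 50 nM calcitriol (100%) and DMSO (0%).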
# [18] = target: Thyroid hormone receptor beta (Homo sapiens) (UniProt P10828); assay: qHTS assay for small molecule antagonists of thyroid hormone receptor beta signaling (AID 588547; active means well fitted inhibition curve with a large enough effect in the signal ratio, with a control signal flat, not every such curve was filed as active; the % refers to the signal ratio;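 further: cells stimulated with 0.4 nM T3 agonist during compound exposure; on the % scale 0 is the no-effect control and ±100 the full control effect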); settings: TR-UAS-bla HEK293, beta-lactamase ratio, antagonist mode, 18 h
# Summary of the method: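 TR-UAS-bla GripTite HEK293 cells in 2% charcoal/dextran FBS medium were preincubated 4 h at 37 C, given compound (0.59 nM to 92 uM) plus 0.4 nM T3 (final) for 18 h, then CCF4 for 2 h at RT; Hill fit gave IC50.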
# [19] = qHTS assay for small molecule activators of the nuclear factor-kappa B (NF-kB) signaling pathway (AID 651749; active means well fitted activation curve with a large enough effect in the signal ratio; the % refers to the signal ratio; further: % of control where 0% means no effect); settings: NF-kB-bla ME-180 cells, beta-lactamase FRET ratio, 16 h; activation: stronger effect = higher value
# Summary of the method: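 Screening used 2,000 ME-180 reporter cells per well exposed to pinned compound (23 nL) or DMSO; after 16 hr at 37C, beta-lactamase expression under NF-kB control was assessed through FRET.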
# [20] = qHTS assay for cell viability of the p53RE-bla HCT-116 cell line (AID 743292); settings: p53RE-bla HCT-116 viability, ATP luminescence, 16 h; series mostly up to 95 µM; further: on the % scale 0 is the no-effect control and ±100 the full control effect; nearly all actives have a fitted effect of over 55% in size
# Summary of the method: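 ATP-based luminescent viability (CellTiter-Glo, 30 min RT) after 16 h compound treatment at 37 C of p53RE-bla HCT-116 cells, seeded at 4,000 cells/well and rested 5 h before dosing.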
smiles,measurement,setting,value
CCCCCCCCCCCCCCCCN(C)C,max response,[1],-16.5%
same,Potency,[2],inactive
same,max response,[3],-18.2%
same,Potency,[4],inactive
same,Potency,[5],inactive
same,max response,[6],-9.65%
same,max response,[7],-24.8% (inactive)
same,activation,[8],-1.17% (inactive)
same,activation,[9],0.752% (inactive)
same,max response,[10],-0.399% (inactive)
same,Potency,[11],inactive
same,max response,[12],-13% (inactive)
same,max response,[13],-6.67% (inactive)
same,max response,[14],2.85% (inactive)
same,outcome,[15],inactive
Brc1ccc(Br)c(Br)c1,Potency,[16],inactive
same,outcome,[17],inactive
same,max response,[3],0.274%
same,Potency,[4],inactive
same,Potency,[5],inactive
same,max response,[6],-16.3%
same,activity change % (negative = inhibition),[18],-13.9% (inactive)
same,activation,[8],-2.82% (inactive)
same,activation,[19],-0.374% (inactive)
same,activation,[9],2.73% (inactive)
same,max response,[10],-4.16% (inactive)
same,Potency,[11],inactive
same,max response,[12],-18% (inactive)
same,max response,[13],-15.6% (inactive)
same,Potency,[20],inactive
same,max response,[14],-1.74% (inactive)
same,outcome,[15],inactive
CC(C)(C)c1ccc(O)c(C(C)(C)C)c1,Potency,[16],inactive
same,outcome,[17],inactive
same,max response,[3],-10.9%
same,Potency,[4],inactive
same,Potency,[5],inactive
same,max response,[6],-6.68%
same,max response,[7],-3.49% (inactive)
same,activity change % (negative = inhibition),[18],5.44% (inactive)
same,activation,[8],1.63% (inactive)
same,activation,[19],-1.75% (inactive)
same,activation,[9],0.859% (inactive)
same,max response,[10],8.37% (inactive)
same,Potency,[11],inactive
same,max response,[12],-2.61% (inactive)
same,max response,[13],-8.41% (inactive)
same,Potency,[20],inactive
same,max response,[14],6.32% (inactive)
